An excerpt weighted towards active compounds, which were near 6.2% of everything screened.
FMDV inh: High Throughput Screening for Foot and Mouth Disease Virus Antivirals; FMDV antiviral cell-based qHTS; Potency, µM (highest dose often 57.9 µM), for inactives: at the top dose activity change, negative = inhibition, most hits filed as inhibitors; AID 1159524, 2015; hit rate 1.2% among 410,000; calls by dose curve; tested in HEK293T cells; also: read-out not given here; potency is read from the fitted curve at half-maximal effect; nearly all actives have a fitted effect of over 45% in size
Marburg entry inh: qHTS for inhibitors of binding or entry into cells for Marburg Virus; hit rate 1.8% among 300,000; Potency, µM (doses to about 37.8 µM), inactives show top-dose activity change, negative = inhibition, most hits filed as inhibitors; AID 540276, 2011; Marburg virus pseudotyped entry inhibition, cell reporter; calls by dose curve; tested in HEK293 cells; also: potency is read from the fitted curve at half-maximal effect
Lassa entry inh: qHTS for Inhibitors of binding or entry into cells for Lassa Virus | Lassa virus pseudotype entry inhibition, cell reporter | Potency, µM (top dose mostly 37.9 µM), without a hit: at the highest dose activity change, negative = inhibition, hits mostly inhibitors | hit rate 1.2% among 300,000; calls by dose curve; tested in HEK293 cells; also: potency is read from the fitted curve at half-maximal effect; nearly all actives have a fitted effect of over 50% in size
HCMV antiviral: qHTS Assay for inhibitors of the human cytomegalovirus (HCMV); HFF cells, HCMV-luciferase reporter, 72 h; stronger effect = lower value; activity change, negative = inhibition, % at 57.5 µM; hit rate 4.5% among 410,000; AID 1259415, 2018; in the data active = activity change below about -60%; inconclusive = no clear call, values can overlap the other calls; inactive = above about -39%
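Compounds were evaluated in HFFs infected with an HCMV luciferase reporter virus (MOI 1 PFU/cell). Luciferase in lysates collected 72 h post infection served as the replication measure.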
* hit, by the source's call; ? = inconclusive; nt = no result shown; [ ] = dose if it differs, or a comment. % is scaled to controls: 0 for no effect and ±100 for the full control effect.

SMILES	FMDV inh	Marburg entry inh	Lassa entry inh	HCMV antiviral
CCOc1ccc(CCNC(=O)c2ccc(CNS(=O)(=O)c3ccccc3)cc2)cc1OCC	28µM*	?	-16%	-72*
Cc1nc2ccc(S(=O)(=O)c3ccc4nc(C)[nH]c4c3)cc2[nH]1	6%	-14%	14%	-1
CCOc1ccc(S(=O)(=O)N(CC)CC)cc1N	1%	19%	7%	-81*
CCC1(C2CCN(C(=O)c3ccc(C)c(C)c3)CC2)NC(=O)N(CCc2scnc2C)C1=O (stereo not given)	12%	nt	nt	nt
O=C(NNC(=S)NC(=O)c1ccc(Br)cc1)c1ccc([N+](=O)[O-])cc1	0%	nt	nt	62
CCC(NC(=O)Nc1cccc(C)c1)c1c(-n2cccc2)sc2c1CCN(C)C2 (stereo not given)	-2%	nt	-11%[46.1 µM]	-13
CC(=O)Nc1ccc(NC(=O)c2sc3nc4n(c(=O)c3c2C)CCCCC4)cc1	-13%	-20%	?	-82*
COc1ccc(CNS(=O)(=O)c2cc(C(=O)Nc3cc(Cl)cc(Cl)c3)ccc2F)cc1	-9%	nt	-14%[46.1 µM]	-78*
Cc1cc(NS(=O)(=O)c2ccc(NC(=O)COc3c(C)ccc(C)c3C)cc2)nc(C)n1	31%	8%[46.1 µM]	23%[46.1 µM]	10
O=C(Nc1ccc(N2CCN(C(=O)c3ccccc3)CC2)c(Cl)c1)c1ccco1	-68%	?	?	-33
CCCCCCCCCCCCCCCC(O)C(N)CO (stereo not given)	-3%	31%	7%	-98*
ON=C1c2ccccc2-c2ccc(F)cc21	6%	3%	14%	22
CC(C)n1nnc2cc(C(=O)O)ccc21	-10%	nt	nt	nt
CC(=O)N(c1ccc(N(C(C)=O)S(=O)(=O)c2ccccc2)cc1)S(=O)(=O)c1ccccc1	1%	1%[46.1 µM]	?	-11
CCN(c1ccccc1)C(CNS(=O)(=O)c1ccccc1)c1ccccc1 (stereo not given)	21%	-16%[46.1 µM]	?	3
COc1ccc(Cn2cc(C(=O)c3ccc(Cl)cc3)c(=O)c3cc4c(cc32)OCO4)cc1	29%	?	?	-98*
CC(=O)N1c2ccc(S(=O)(=O)N3CCC(C(=O)Nc4cccc(F)c4)CC3)cc2CC1C (stereo not given)	?	-2%[46.1 µM]	4%[46.1 µM]	-61*
O=C(Nc1nncs1)C1CC(=O)N(CCc2ccc(F)cc2)C1 (stereo not given)	2%	0%[46.1 µM]	-3%[46.1 µM]	-66*
Cc1ccc(C)c(NC(=O)c2nc(S(=O)(=O)Cc3ccc(F)cc3)ncc2Cl)c1	28µM*	6%[46.1 µM]	?	-100*
COc1ccccc1-c1cc2nc(-c3ccccc3)cc(N3CCN(C(=O)c4ccoc4)CC3)n2n1	7.9µM*	nt	nt	-103*
Cc1csc2ncnc(N3CCN(C(=S)Nc4ccc(C(F)(F)F)cc4)CC3)c12	10%	nt	nt	-71*
COc1ccc2c3c(n(C)c2c1)[C@H](CO)N(C(C)=O)CC31CCN(C(=O)C2CCOCC2)CC1	nt	nt	nt	36
CC(=O)N1CCc2cc(S(=O)(=O)Nc3ccc(C)cc3)ccc21	25%	?	-1%	-64*
COc1ccc(CCNC(=O)C(=O)c2c[nH]c3ccccc23)cc1	3%	nt	nt	nt
Cc1cnc(-n2ncc(C(=O)NCC3CCCN(C)C3)c2C)nc1-c1cccs1 (stereo not given)	-4%	nt	nt	nt
SMILES	FMDV inh	Marburg entry inh	Lassa entry inh	HCMV antiviral
CC(=O)N(c1cc(C)ccc1C)c1ccccc1[N+](=O)[O-]	-13%	?	19%[46.1 µM]	-63*
COc1cccc(NC(=O)CSC2=Nc3ccccc3C3=NC(CCC(=O)NCCc4ccccc4)C(=O)N23)c1 (stereo not given)	?	nt	-10%[46.1 µM]	-68*
CCOn1c(=O)c(-c2ccc(C)cc2)[n+]([O-])c2ccccc21	1%	nt	nt	-60*
O=C(Nc1sc2c(c1C(=O)O)CCCC2)c1ccc(Cl)cc1	7%	6.3µM*	7.9µM*	17
CCCCN(C)Cc1cc(=O)oc2ccc3ccccc3c12	-19%	nt	nt	38
C[C@H](NC(=O)OC(C)(C)C)C(=O)N/N=C/C1=Cc2ccccc2OC1	-3%	nt	nt	-78*
COc1ccc([N+](=O)[O-])c(S(=O)(=O)c2ccc(Cl)cc2)n1	13µM*	4.5µM*	?	-100*
COc1cccc(/C=N/NC(=O)c2c(C)nc3ccc(Br)cn23)c1O	-22%	1.8µM*	5.2µM*	nt
COc1cccc(C(=O)/C=C2\Sc3ccccc3N2C)c1	-7%	?	?	-2
CCC(O)(c1ccc(OC)cc1)C(CN1CCOCC1)c1ccccc1 (stereo not given)	-13%	nt	nt	?
CC(C)C(c1nnnn1Cc1ccco1)N1CCN(C2CCCC2)CC1 (stereo not given)	-9%	1%	2%	-5
NC(=O)c1ccc(N2CCN(c3ccc(O)cc3)CC2)c([N+](=O)[O-])c1	?	?	-30%	-66*
Cc1cc(C)c(C)c(S(=O)(=O)NCc2ccncc2)c1C	20%	?	?	-68*
C[C@@H]1CN([C@@H](C)CO)C(=O)CCCn2cc(nn2)CO[C@H]1CN(C)C(=O)Nc1ccc(N2CCN(C)CC2)cc1	nt	nt	nt	6
COc1ccccc1CNS(=O)(=O)c1ccc(S(=O)(=O)NC2CC2)cc1	-7%	-9%[46.1 µM]	8%	?
COc1ccc(NC(=O)c2oc3ccccc3c2NC(=O)Cc2coc3c(C)c(C)ccc23)cc1	2%	-18%[46.1 µM]	-9%[46.1 µM]	47
N#Cc1ccc(Oc2cccc3cccnc23)c([N+](=O)[O-])c1	-10%	-13%[46.1 µM]	?	?
CC(C)(C)C1C/C(=C/c2ccccn2)C(=O)/C(=C/c2ccccn2)C1 (stereo not given)	3.5µM*	nt	nt	nt
COc1ccc(S[C@@H]2C[C@@H](C(=O)Nc3ccc4nccnc4c3)N(C3Cc4ccccc4C3)C2)cc1	10%	nt	nt	nt
COC(CN(C(=O)CCl)C(C(=O)NC1CCCCC1)c1ccccc1C)OC (stereo not given)	?	?	?	-97*
FC(F)(F)c1cccc(NC(=S)Nc2ccc(Cl)c(Cl)c2)c1	-20%	?	?	6
CCN(CC)S(=O)(=O)c1ccc(N/N=C/c2cc(OC)ccc2O)nc1	-24%	?	?	-103*
CC(C)(C)NC(=S)Nc1cccc(C(F)(F)F)c1	-28%	?	nt	?
OC[C@H]1OC(O)[C@H](O)[C@@H](O)[C@H]1O (stereo not given in full)	-22%	nt	nt	-61*
Cc1c(NC(=S)N/N=C/C=C/c2ccc([N+](=O)[O-])cc2)c(=O)n(-c2ccccc2)n1C	?	4%	2%	-103*
Oc1ccccc1C=NNC(=S)Nc1ccc(F)cc1	34%	?	?	-83*
Cc1cc2c(cc1C)NC(c1nc3ccccc3[nH]1)C1=C(CC(C)(C)CC1=O)N2 (stereo not given)	-13%	2%	11%	-105*
CC(C)Cn1cc(C(=O)N2CCN(c3ccccn3)CC2)c2c3ccccc3n(C)c2c1=O	18%	16µM*	6.5µM*	10

Screening results (PubChem)
